“And” between values parts separate entries of the source, which are not always exact repeats. Equal values may be shown once. Results filed as inconclusive are left out. Where a call stands in place of a potency, no number is given. Some structures have more than one record in an assay (separate samples or runs), and their calls can disagree. The source made the active and inactive calls. Calls follow the shape of the dose curve; as a rule, active = well fitted inhibition curve with a large enough effect; inconclusive = small, poorly fitted or top-dose-only effect; inactive = no such curve, though single readings can be large or run the other way.
Experiments:
[1] = target: Cytochrome P450 2C9 (Homo sapiens) (UniProt P11712); assay: qHTS Assay for Inhibitors and Substrates of Cytochrome P450 2C9 (AID 883); conditions: recombinant CYP2C9, luciferin-H luminescence, 60 min; series mostly up to 11.4 µM; also: nearly all actives have a fitted effect of over 60% in size; also: potency is read from the fitted curve at half-maximal effect
In short: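 Human CYP2C9 (10nM) hydroxylated Luciferin-H (100uM, at its KM) to luciferin in 25mM KPO4. Compound was preincubated 10 min at 37C, then NADPH regeneration started a 60 min reaction at 37C. Luminescence was read after detection reagent, normalized to 57uM sulphaphenazole.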

[2] = target: Cytochrome P450 3A4 (Homo sapiens) (UniProt P08684); assay: qHTS Assay for Inhibitors and Substrates of Cytochrome P450 3A4 (AID 884); conditions: recombinant CYP3A4, Luciferin-PPXE luminescence; series mostly up to 57.1 µM; also: nearly all actives have a fitted effect of over 50% in size
In short: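 20 nM human CYP3A4 with 25 uM Luciferin-PPXE (at KM) in 200 mM KPO4, preincubated 10 min with compound; NADPH regeneration started a 60 min RT reaction. Luciferin detected by luminescence, normalized to 57 uM ketoconazole as full inhibition.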

[3] = target: Cytochrome P450 2D6 (Homo sapiens) (UniProt P10635); assay: qHTS Assay for Inhibitors and Substrates of Cytochrome P450 2D6 (AID 891); conditions: recombinant CYP2D6, luciferin-ME EGE luminescence; series mostly up to 11.4 µM; also: nearly all actives have a fitted effect of over 60% in size; also: potency is read from the fitted curve at half-maximal effect;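 as to activity change, negative = inhibition: luciferin methyl ether substrate demethylated by CYP2D6 with NADPH regeneration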
In short: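 Human CYP2D6 (5 nM) with 30 uM Luciferin-ME EGE (at Km) in 100 mM KPO4, compound preincubated 10 min, then NADPH regeneration system for 60 min at room temperature. Luciferin read by luminescence; normalized to 1.43 uM quinidine.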

[4] = target: Cytochrome P450 2C19 (Homo sapiens) (UniProt P33261); assay: qHTS Assay for Inhibitors and Substrates of Cytochrome P450 2C19 (AID 899); conditions: recombinant CYP2C19, luciferin-H EGE luminescence; series mostly up to 11.4 µM; also: nearly all actives have a fitted effect of over 60% in size; also: potency is read from the fitted curve at half-maximal effect
In short: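 Human CYP2C19 (5nM) with Luciferin-H EGE at 10uM (its KM) in 50mM KPO4 was preincubated with compound for 10 min at 37C. NADPH regeneration started a 60 min 37C reaction. Luciferin was read by luminescence, normalized to 57uM ketoconazole.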

Cytochrome P450 2C9 (Homo sapiens), sequence (P11712 whole entry, looked up): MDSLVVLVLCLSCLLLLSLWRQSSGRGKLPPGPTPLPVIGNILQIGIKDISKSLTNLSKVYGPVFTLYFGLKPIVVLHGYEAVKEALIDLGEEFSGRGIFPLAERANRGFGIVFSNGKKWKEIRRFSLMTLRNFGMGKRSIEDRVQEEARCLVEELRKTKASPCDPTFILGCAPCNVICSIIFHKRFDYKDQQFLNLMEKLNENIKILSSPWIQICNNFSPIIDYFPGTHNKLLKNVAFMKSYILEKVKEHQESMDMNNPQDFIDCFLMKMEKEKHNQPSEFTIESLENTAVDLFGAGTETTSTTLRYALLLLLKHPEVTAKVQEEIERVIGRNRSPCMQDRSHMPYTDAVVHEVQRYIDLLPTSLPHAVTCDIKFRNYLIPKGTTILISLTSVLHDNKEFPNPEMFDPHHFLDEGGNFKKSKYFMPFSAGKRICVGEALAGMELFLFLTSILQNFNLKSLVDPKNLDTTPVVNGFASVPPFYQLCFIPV
Cytochrome P450 3A4 (Homo sapiens), sequence (P08684 whole entry, looked up): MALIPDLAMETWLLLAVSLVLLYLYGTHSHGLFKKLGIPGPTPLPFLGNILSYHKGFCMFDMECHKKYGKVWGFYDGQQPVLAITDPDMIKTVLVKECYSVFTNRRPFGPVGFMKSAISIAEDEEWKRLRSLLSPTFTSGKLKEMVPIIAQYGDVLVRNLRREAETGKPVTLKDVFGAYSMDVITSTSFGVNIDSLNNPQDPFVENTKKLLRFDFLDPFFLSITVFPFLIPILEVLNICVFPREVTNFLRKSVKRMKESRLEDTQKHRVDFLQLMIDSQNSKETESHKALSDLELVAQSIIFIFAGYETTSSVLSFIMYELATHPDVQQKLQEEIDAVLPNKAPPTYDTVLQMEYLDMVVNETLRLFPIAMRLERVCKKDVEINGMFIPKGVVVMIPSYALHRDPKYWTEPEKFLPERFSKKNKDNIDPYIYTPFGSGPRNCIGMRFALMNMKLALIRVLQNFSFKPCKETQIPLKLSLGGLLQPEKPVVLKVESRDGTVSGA
Cytochrome P450 2C19 (Homo sapiens), sequence (P33261 whole entry, looked up): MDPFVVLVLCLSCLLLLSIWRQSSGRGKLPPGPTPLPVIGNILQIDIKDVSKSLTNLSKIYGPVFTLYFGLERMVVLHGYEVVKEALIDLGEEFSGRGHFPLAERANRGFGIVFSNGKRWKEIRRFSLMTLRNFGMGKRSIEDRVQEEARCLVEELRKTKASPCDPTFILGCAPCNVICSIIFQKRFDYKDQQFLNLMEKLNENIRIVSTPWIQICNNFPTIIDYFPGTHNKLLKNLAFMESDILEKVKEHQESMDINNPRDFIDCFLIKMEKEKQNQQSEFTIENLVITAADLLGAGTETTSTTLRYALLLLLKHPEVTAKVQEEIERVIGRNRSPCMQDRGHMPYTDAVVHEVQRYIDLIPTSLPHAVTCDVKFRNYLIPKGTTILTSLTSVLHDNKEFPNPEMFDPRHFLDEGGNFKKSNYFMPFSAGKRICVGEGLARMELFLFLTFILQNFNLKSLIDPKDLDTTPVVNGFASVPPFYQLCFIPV
Cytochrome P450 2D6 (Homo sapiens), sequence (P10635 whole entry, looked up): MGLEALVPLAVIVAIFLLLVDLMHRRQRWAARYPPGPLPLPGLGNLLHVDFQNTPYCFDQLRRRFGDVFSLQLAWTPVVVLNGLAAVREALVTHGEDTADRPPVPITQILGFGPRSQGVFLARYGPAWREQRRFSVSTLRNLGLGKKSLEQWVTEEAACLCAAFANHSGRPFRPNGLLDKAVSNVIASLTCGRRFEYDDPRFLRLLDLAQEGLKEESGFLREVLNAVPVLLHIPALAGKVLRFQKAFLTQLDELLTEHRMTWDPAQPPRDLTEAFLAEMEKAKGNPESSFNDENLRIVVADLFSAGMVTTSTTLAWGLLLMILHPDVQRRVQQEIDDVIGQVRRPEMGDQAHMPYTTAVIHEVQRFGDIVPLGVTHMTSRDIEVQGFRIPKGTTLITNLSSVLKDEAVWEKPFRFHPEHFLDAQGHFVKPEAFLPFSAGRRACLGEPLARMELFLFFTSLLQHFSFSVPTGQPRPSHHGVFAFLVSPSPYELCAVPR

SMILES	Potency [1]	activity change, negative = inhibition [2]	Potency [3]	Potency [4]
C=CCc1cccc(C2NC(C(=O)O)CCC2C)c1 (configuration not stated)	inactive	-20.1% [at 11.4 µM] (inactive)	inactive	inactive
O=C(O)C1Cc2c([nH]c3ccccc23)C(c2ccccc2)N1 (configuration not stated)	inactive	-14.4% [at 11.4 µM] (inactive)	3980 nM (active)	inactive
COCC#Cc1ccc(C2NC(C(=O)O)CCC2C)cc1 (configuration not stated)	inactive	-8.92% [at 11.4 µM] (inactive)	inactive	inactive
CCOC(=O)[C@]1(C(NC(=O)OC)c2ccco2)CCCC1=O (some centres not stated)	inactive	-19.8% [at 11.4 µM] (inactive)	inactive	inactive
C=CCOCC1CN2C(CCC(C)C2c2ccc(Br)cc2)C(=O)O1 (configuration not stated)	inactive	-11.7% [at 11.4 µM] (inactive)	inactive	inactive
O=C1C2Cc3c([nH]c4ccccc34)C(c3ccccc3)N2C(=O)C2Cc3c([nH]c4ccccc34)C(c3ccccc3)N12 (configuration not stated)	inactive	-20.8% [at 11.4 µM] (inactive)	inactive	inactive
O=C(/C=C/c1ccccc1)N1CCCC1CO (configuration not stated)	inactive	-20.7% [at 11.4 µM] (inactive)	inactive	inactive
COC(=O)NC(/C=C/c1ccco1)[C@@]1(C(=O)OC)CCCC1=O (some centres not stated)	inactive	2.43% [at 11.4 µM] (inactive)	inactive	inactive
COC(C(C)/C=C/CC(=O)OCCCc1ccccc1)C1CCCCC1 (configuration not stated)	inactive	-20.5% [at 11.4 µM] (inactive)	inactive	inactive
O=C1/C(=C/c2ccccc2)Oc2ccccc21	inactive	-8.26% [at 11.4 µM] (inactive)	inactive	inactive
COc1cc(C2NC(C(=O)O)Cc3c2[nH]c2ccccc32)cc(OC)c1OC (configuration not stated)	inactive	-17.2% [at 11.4 µM] (inactive)	1260 nM (active)	inactive
CC(=O)OCC1OC(C#Cc2ccc(Cl)cc2)C=CC1OC(C)=O (configuration not stated)	inactive	-14.6% [at 11.4 µM] (inactive) and -6.86% [at 11.4 µM] (inactive)	inactive	1 µM (active) and inactive
COC(=O)NC(c1ccccc1)[C@]1(C(C)=O)CCCC1=O (some centres not stated)	inactive	-20.1% [at 11.4 µM] (inactive)	inactive	inactive
CC1CCC(C(=O)O)NC1c1ccc(-c2ccco2)cc1 (configuration not stated)	inactive	-4.5% [at 11.4 µM] (inactive)	inactive	inactive
CC(=O)OCC1OC(C#CC2=CCCCC2)C=CC1OC(C)=O (configuration not stated)	inactive	-27.5% [at 11.4 µM] (inactive)	inactive	inactive
CC1(C)OC(C(O)(c2cccc3c2oc2ccccc23)c2cccc3c2oc2ccccc23)C(C(O)(c2cccc3c2oc2ccccc23)c2cccc3c2oc2ccccc23)O1 (configuration not stated)	inactive	-15.2% [at 11.4 µM] (inactive)	inactive	inactive

SMILES	Potency [1]	activity change, negative = inhibition [2]	Potency [3]	Potency [4]
Cc1ccccc1OC1C=CC(c2ccccc2)OC1CO (configuration not stated)	inactive	-11.7% [at 11.4 µM] (inactive)	inactive	5.01 µM (active)
CN1CCc2nc(-c3ccccc3)c(-c3ccccc3)cc2C1	inactive	-24.2% [at 11.4 µM] (inactive)	inactive	inactive
CC(=O)OCC1OC(C#Cc2ccccc2)C=CC1O (configuration not stated)	inactive	-14.6% [at 11.4 µM] (inactive)	inactive	inactive
COc1cc(O)c(C(=O)/C=C/c2ccccc2)c(O)c1	2000 nM (active)	-28.7% [at 11.4 µM] (inactive)	inactive	1.58 µM (active)
OCC1OC(c2ccccc2)C=CC1Oc1cc(Cl)cc(Cl)c1 (configuration not stated)	inactive	5.16% [at 11.4 µM] (inactive)	inactive	–
CC(=O)c1ccc(C2C=CC(O)C(CO)O2)cc1 (configuration not stated)	inactive	-3.24% [at 11.4 µM] (inactive)	inactive	inactive
Cc1c(OCc2ccccc2)cccc1OCc1ccccc1	inactive	-25.2% [at 11.4 µM] (inactive)	inactive	inactive
COC(=O)NC(c1cccc(F)c1)C(C(C)=O)C(=O)OC (configuration not stated)	inactive	-17.1% [at 11.4 µM] (inactive)	inactive	inactive
O=Cc1ccc(OC2C=CC(c3ccccc3)OC2CO)cc1 (configuration not stated)	inactive	-9.85% [at 11.4 µM] (inactive)	inactive	inactive
CC(C)CC1OCCC=CC1C (configuration not stated)	inactive	-2.57% [at 11.4 µM] (inactive)	inactive	inactive
CCOC(=O)OCC1OC(c2ccc(C(C)=O)cc2)C=CC1OC(=O)OCC (configuration not stated)	inactive	-24.1% [at 11.4 µM] (inactive)	inactive	inactive
COC(=O)NC(c1ccccc1)[C@@]1(C(=O)OC)CCCC1=O (some centres not stated)	inactive	-15.7% [at 11.4 µM] (inactive)	inactive	inactive
COC(=O)C/C=C/C(C)C(OC)c1ccccc1Br (configuration not stated)	inactive	-5.95% [at 11.4 µM] (inactive)	inactive	inactive
CC1CCC(C(=O)O)NC1c1ccc(C#CCN(C)C)cc1 (configuration not stated)	inactive	-30.5% [at 11.4 µM] (inactive)	inactive	inactive
CCCCCCC/C=C/C1=CC2(C)CC1(C)C(CCCCCCC)CC2=O (configuration not stated)	inactive	-15% [at 11.4 µM] (inactive)	inactive	inactive
O=C(/C=N/O)NCCCCNC(=O)/C=N/O	inactive	-14.7% [at 11.4 µM] (inactive)	inactive	inactive

— PubChem BioAssay (NCATS)
